Experimental data published in PubChem BioAssay (NCATS).
Inconclusive results are not listed. Active and inactive are the calls of the source. Calls come from the whole dose curve; as a rule, active = well fitted curve in the direction sought with a large enough effect; inconclusive = small, poorly fitted or top-dose-only effect, or another doubt; inactive = no such curve, though single readings can be large; an effect the other way counts as inactive or inconclusive.

Columns and labels:
[1] = target: Cytochrome P450 2C19 (Homo sapiens) (UniProt P33261); assay: qHTS for inhibitors of CYP2C19 against the NCATS DSHEA and TCM libraries (AID 1919974); conditions: CYP2C19 enzyme inhibition, luminescence qHTS; series mostly up to 34.1 µM;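 note: luminescence from luciferin released by CYP2C19 oxidation of a pro-luciferin substrate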; note: potency is the fitted concentration of half-maximal effect
Sequence of Cytochrome P450 2C19 (Homo sapiens) (P33261 whole entry, looked up): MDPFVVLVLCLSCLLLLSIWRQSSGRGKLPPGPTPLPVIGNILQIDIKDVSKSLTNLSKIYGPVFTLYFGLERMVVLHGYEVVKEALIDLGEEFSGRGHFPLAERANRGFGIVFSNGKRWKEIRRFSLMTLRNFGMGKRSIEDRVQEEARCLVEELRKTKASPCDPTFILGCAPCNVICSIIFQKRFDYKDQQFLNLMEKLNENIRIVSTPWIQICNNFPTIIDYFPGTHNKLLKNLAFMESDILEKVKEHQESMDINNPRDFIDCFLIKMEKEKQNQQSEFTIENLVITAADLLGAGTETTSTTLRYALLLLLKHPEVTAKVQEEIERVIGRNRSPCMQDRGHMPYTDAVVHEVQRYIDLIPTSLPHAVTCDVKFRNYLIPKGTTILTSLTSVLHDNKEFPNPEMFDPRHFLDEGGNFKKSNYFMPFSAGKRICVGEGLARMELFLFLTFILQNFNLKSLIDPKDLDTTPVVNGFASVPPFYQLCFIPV
Outline: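 Luminescent P450-Glo format: compounds preincubated 15 min with enzyme and luciferin substrate, reaction run 30-45 min after NADPH regeneration solution. Intraplate controls: ketoconazole for CYP3A4 and CYP2C19, sulfaphenazole for CYP2C9.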

[2] = target: Cytochrome P450 1A2 (Homo sapiens) (UniProt P05177); assay: qHTS for inhibitors of CYPIA2 against the NCATS DSHEA and TCM libraries (AID 1919976); conditions: recombinant CYP1A2 enzyme activity, luminescence; series mostly up to 37 µM; note: potency is the fitted concentration of half-maximal effect
Sequence of Cytochrome P450 1A2 (Homo sapiens) (P05177 whole entry, looked up): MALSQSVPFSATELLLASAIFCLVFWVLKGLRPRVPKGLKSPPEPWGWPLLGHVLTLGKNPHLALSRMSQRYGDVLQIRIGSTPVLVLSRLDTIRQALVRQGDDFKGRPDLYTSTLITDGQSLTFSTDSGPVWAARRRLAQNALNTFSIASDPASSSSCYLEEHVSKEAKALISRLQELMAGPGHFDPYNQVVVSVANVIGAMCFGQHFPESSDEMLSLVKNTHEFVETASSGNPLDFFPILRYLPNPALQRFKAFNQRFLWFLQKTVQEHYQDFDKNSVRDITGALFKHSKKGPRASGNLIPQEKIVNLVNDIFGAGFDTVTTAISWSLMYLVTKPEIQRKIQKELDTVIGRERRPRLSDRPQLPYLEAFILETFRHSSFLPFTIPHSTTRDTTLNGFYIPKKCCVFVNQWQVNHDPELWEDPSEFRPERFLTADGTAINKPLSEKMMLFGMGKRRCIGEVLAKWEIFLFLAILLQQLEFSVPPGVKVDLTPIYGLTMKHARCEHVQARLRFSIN
Outline: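 Human CYP1A2 with pro-luciferin substrate (typically 100 mM KPO4), 15 min preincubation with compound, then 1x NADPH regeneration for 30-45 min at room temperature in the dark. Luciferin quantified by luciferase luminescence; furafylline intraplate control.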

[3] = target: Nuclear receptor subfamily 1 group I member 2 (Homo sapiens) (UniProt O75469); assay: Dual reporter qHTS for antagonist of Pregnane X Receptor (hPXR) against the NCATS DSHEA and TCM libraries: Luminescence Readout (AID 1920060); conditions: hPXR dual reporter cells, luciferase luminescence, antagonist mode; series mostly up to 40 µM;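 note: HepG2 cells carrying hPXR luciferase reporter stimulated with rifampicin at 2 µM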
Sequence of Nuclear receptor subfamily 1 group I member 2 (Homo sapiens) (O75469 whole entry, looked up): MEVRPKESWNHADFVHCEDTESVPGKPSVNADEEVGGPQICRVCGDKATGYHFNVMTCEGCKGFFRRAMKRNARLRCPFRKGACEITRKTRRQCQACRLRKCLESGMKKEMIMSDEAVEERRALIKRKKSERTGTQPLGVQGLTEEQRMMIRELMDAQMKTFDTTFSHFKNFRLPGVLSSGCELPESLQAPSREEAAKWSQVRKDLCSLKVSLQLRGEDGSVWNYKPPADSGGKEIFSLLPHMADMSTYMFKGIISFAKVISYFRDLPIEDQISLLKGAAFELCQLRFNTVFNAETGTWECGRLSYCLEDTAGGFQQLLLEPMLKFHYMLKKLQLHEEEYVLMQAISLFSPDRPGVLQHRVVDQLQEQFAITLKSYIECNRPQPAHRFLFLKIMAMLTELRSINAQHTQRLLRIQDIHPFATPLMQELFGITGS
Outline: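 hPXR-Luc HepG2 cells exposed 24 h at 37 C to compounds with 2 uM rifampicin in antagonist mode; luciferase luminescence measured by ONE-Glo, with CellTiter-Fluor viability read beforehand.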

[4] = target: ATP-dependent 6-phosphofructokinase (Trypanosoma brucei brucei) (UniProt O15648); assay: qHTS Assay to Find Inhibitors of T. brucei phosphofructokinase: hit validation (AID 492961);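 note: luminescence reports ADP formed as PFK phosphorylates fructose-6-phosphate with ATP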; conditions: T. brucei PFK, ADP-Glo luminescence; series mostly up to 24.3 µM
Sequence of ATP-dependent 6-phosphofructokinase (Trypanosoma brucei brucei) (O15648 whole entry, looked up): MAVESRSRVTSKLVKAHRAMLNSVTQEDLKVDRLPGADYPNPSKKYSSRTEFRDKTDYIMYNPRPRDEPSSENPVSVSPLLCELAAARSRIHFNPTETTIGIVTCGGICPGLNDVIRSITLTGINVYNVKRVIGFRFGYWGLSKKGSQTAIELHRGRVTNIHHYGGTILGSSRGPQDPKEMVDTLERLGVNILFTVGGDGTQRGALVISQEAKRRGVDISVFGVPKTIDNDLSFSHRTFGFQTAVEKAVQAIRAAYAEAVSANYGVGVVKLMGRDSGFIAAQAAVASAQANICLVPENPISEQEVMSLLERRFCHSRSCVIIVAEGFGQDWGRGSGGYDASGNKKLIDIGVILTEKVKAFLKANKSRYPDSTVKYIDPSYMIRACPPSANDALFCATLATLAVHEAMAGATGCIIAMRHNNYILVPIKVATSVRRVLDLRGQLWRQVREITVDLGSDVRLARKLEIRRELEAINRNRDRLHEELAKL
Outline: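 In this biochemical qHTS validation, titrated compounds were tested against 1.25 nM PFK with 0.1 mM ATP and 0.5 mM F6P. Percent activity came from controls lacking or containing enzyme.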

7G8 = assay: qHTS profiling for inhibitors of Plasmodium falciparum proliferation (AID 504749); note: nearly all actives have a fitted effect of over 60% in size; conditions: P. falciparum in erythrocytes, SYBR Green DNA, 72 h; series mostly up to 12.8 µM
Outline: (§1)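 Infected RBCs, 0.3% parasitemia/2.5% Hct final; cpd 72 h, 37 C, 5% CO2; lysis buffer with saponin/triton/SYBR Green I, o/n RT dark; FI 485/535; norm. to artemisinin (0.29 uM) and DMSO.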

DIV17 = assay: as above; conditions: P. falciparum in erythrocytes, SYBR Green DNA, 72 h; series mostly up to 12.8 µM
Outline: as §1

ICS = assay: as above; conditions: P. falciparum in erythrocytes, SYBR Green DNA, 72 h; series mostly up to 12.8 µM
Outline: as §1

[5] = Cell Viability - LYMP2-007 (AID 979); conditions: LYMP2-007 lymphoblastoid cell viability; series mostly up to 92.2 µM;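 note: cells exposed to compound for 24 h before reading; nearly all actives have a fitted effect of over 60% in size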
Outline: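 Human lymphoblastoid LYMP2-007 cells (2500/well) preincubated 5 h at 37 C, then treated 24 h at 37 C in complete medium. Viability by CellTiter-Glo ATP luminescence after 30 min at room temperature; AC50 from Hill fits.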

[6] = Cell Viability - LYMP2-008 (AID 980); conditions: LYMP2-008 lymphoblastoid cell viability, qHTS; series mostly up to 92.2 µM; note: nearly all actives have a fitted effect of over 60% in size
Outline: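 LYMP2-008 lymphoblastoid cells (2500/well) plated 5 h, then treated 24 h at 37 C in complete medium. Viability read as intracellular ATP by CellTiter-Glo luminescence after 30 min at room temperature; AC50 from Hill fits.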

[7] = Cell Viability - LYMP2-010 (AID 981); conditions: LYMP2-010 lymphoblastoid cell viability, qHTS; series mostly up to 92.2 µM; note: nearly all actives have a fitted effect of over 55% in size
Outline: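 Human lymphoblastoid LYMP2-010 cells (2500/well) treated 24 h at 37 C in complete medium; viability read as intracellular ATP by CellTiter-Glo luminescence. AC50 from Hill fits of concentration-response data; tetraoctylammonium bromide positive control.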

[8] = Cell Viability - LYMP2-012 (AID 982); conditions: LYMP2-012 lymphoblastoid cell viability qHTS; series mostly up to 92.2 µM;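 note: cellular ATP by luciferase luminescence where a drop means cytotoxicity; cells exposed to compound for one day before reading; nearly all actives have a fitted effect of over 55% in size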
[9] = Cell Viability - LYMP2-014 (AID 983); conditions: LYMP2-014 lymphoblastoid cells, viability qHTS; series mostly up to 92.2 µM; note: nearly all actives have a fitted effect of over 50% in size
Outline: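 LYMP2-014 human lymphoblastoid cells, 2500/well, treated 24 h at 37 C in complete medium; viability by CellTiter-Glo ATP luminescence after 30 min at room temperature. AC50 from Hill fits of qHTS concentration-response; tetraoctylammonium bromide positive control.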

[10] = Cell Viability - LYMP2-016 (AID 984); conditions: LYMP2-016 lymphoblastoid cell viability, qHTS; series mostly up to 92.2 µM; note: nearly all actives have a fitted effect of over 55% in size
Outline: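 Cytotoxicity was scored by luminescent ATP content (CellTiter-Glo) after 24 h compound exposure at 37 C of a human lymphoblastoid line at 2500 cells/well. Concentration-response data were fitted to the Hill equation for AC50.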

[11] = Cell Viability - LYMP2-018 (AID 985); conditions: LYMP2-018 lymphoblastoid cells, viability (qHTS); series mostly up to 92.2 µM;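 note: compound exposure lasted 24 hr at 37 °C; nearly all actives have a fitted effect of over 50% in size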
Outline: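 Human lymphoblastoid LYMP2-018 cells, 2500/well, settled 5 hr at 37 C then exposed to compound 24 hr at 37 C; intracellular ATP measured by CellTiter-Glo luminescence. AC50 from Hill-equation concentration-response fits.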

[12] = Cell Viability - LYMP2-020 (AID 986); conditions: series mostly up to 92.2 µM; note: nearly all actives have a fitted effect of over 55% in size
Outline: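 Human lymphoblastoid LYMP2-020 cells (2500/well) preincubated 5 h at 37 C, then treated 24 h at 37 C. Viability measured as intracellular ATP by CellTiter-Glo luminescence after 30 min at room temperature; AC50 from Hill fits.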

[13] = Cell Viability - LYMP2-022 (AID 987); conditions: LYMP2-022 lymphoblastoid cell viability; series mostly up to 92.2 µM; note: nearly all actives have a fitted effect of over 55% in size
Outline: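 LYMP2-022 lymphoblastoid cells (2500/well, complete medium) were treated with compounds for 24 hours at 37 C; intracellular ATP was then read by CellTiter-Glo luminescence after 30 min at room temperature. AC50 values were derived from Hill-equation fits.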

[14] = Cell Viability - LYMP2-024 (AID 988); conditions: LYMP2-024 lymphoblastoid cell viability; series mostly up to 92.2 µM; note: nearly all actives have a fitted effect of over 60% in size
Outline: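 Human lymphoblastoid LYMP2-024 cells (2500/well) rested 5 hr, then treated with compound for 24 hr at 37 C in complete medium. Viability was measured as intracellular ATP by CellTiter-Glo luminescence. AC50 values came from Hill-equation fits.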

[15] = Cell Viability - LYMP2-026 (AID 989); conditions: LYMP2-026 lymphoblastoid cell viability, qHTS; series mostly up to 92.2 µM; note: nearly all actives have a fitted effect of over 50% in size
Outline: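 Human lymphoblastoid LYMP2-026 cells, 2500/well, exposed to compound 24 h at 37 C in complete medium. Viability as intracellular ATP by CellTiter-Glo luminescence; AC50 from Hill fits of qHTS concentration-response.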

[16] = Cell Viability - LYMP1-002 - Assay at 24 hr (AID 993); conditions: LYMP1-002 lymphoblastoid cells viability; series mostly up to 92.2 µM
Outline: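 Human lymphoblastoid LYMP1-002 cells (2500/well) treated 24 h at 37 °C; viability as intracellular ATP by CellTiter-Glo luminescence. Tetraoctylammonium bromide as positive control; AC50 from Hill-equation fits of qHTS concentration-response.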

[17] = Cell Viability - LYMP1-002 - Assay at 40 hr (AID 994); conditions: LYMP1-002 lymphoblastoid cell viability; series mostly up to 92.2 µM; note: nearly all actives have a fitted effect of over 60% in size
Outline: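 LYMP1-002 human lymphoblastoid cells (2500/well, complete medium) were treated with compounds for 40 hr at 37 C. Intracellular ATP was measured by CellTiter-Glo luminescence, and AC50 values came from Hill-equation fits of concentration-response data; tetraoctylammonium bromide was the positive control.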

Measured: Potency

C=C[C@](C)(O)CCC=C(C)C
inactive: [3]
active: [1] 3.55 µM | [2] 3.55 µM

C[C@@H]1CCC[C@H](C)N1NC(=O)c1ccc(Cl)c(S(N)(=O)=O)c1
inactive: [4] | 7G8 | DIV17 | ICS

O=c1cc(-c2ccc(O)cc2)oc2cc(O[C@H]3OC(CO)C(O)C(O)C3O)cc(O)c12 (stereo partly drawn)
inactive: [1] | [2] | [3]

COC(=O)C1=CO[C@@H](C)[C@H]2CN3CCc4c([nH]c5ccccc45)[C@@H]3C[C@H]12
active: [2] 3.55 µM
inactive: [3]

O=C(/C=C/c1ccc(O)c(O)c1)OC(Cc1ccc(O)c(O)c1)C(=O)O (stereo not drawn)
active: [1] 3.55 µM

COS(C)(=O)=O
not listed: [1] | [2] | [3] | [4] | 7G8 | DIV17 | ICS
inactive: all other assays above

O=C(Cc1cccs1)NC1C(=O)N2C(C(=O)[O-])=C(C[n+]3ccccc3)CSC12 (stereo not drawn)
inactive: 7G8 | DIV17 | ICS

C[N+](C)(C)CC(O)CC(=O)O (stereo not drawn)
inactive: [4] | 7G8 | ICS

C=CC(C)(O)CCC=C(C)C (stereo not drawn)
not listed: [1] | [2] | [3] | [4] | 7G8 | DIV17 | ICS
inactive: all other assays above

C=C(C)[C@H]1CC=C(C)C(=O)C1
not listed: [4] | 7G8 | DIV17 | ICS
inactive: all other assays above

CC1=CC(=O)CC(C)(C)C1(O)/C=C/C(C)=C\C(=O)O (stereo not drawn)
not listed: [1] | [2] | [3] | [4] | 7G8 | DIV17 | ICS
inactive: all other assays above

Cc1occc(=O)c1O
not listed: [1] | [2] | [3] | [4] | 7G8 | DIV17 | ICS
inactive: all other assays above

CN1[C@@H]2CC[C@H]1CC(OC(=O)[C@@H](O)c1ccccc1)C2 (stereo partly drawn)
inactive: [4] | 7G8 | DIV17 | ICS

CN1CCCC[C@@H]1CCN1c2ccccc2Sc2ccc(S(C)=O)cc21 (stereo partly drawn)
inactive: [4] | DIV17
